Laboratory results published in PubChem BioAssay AID1159580 (chemical genetic matrix, 2015).
Where “and” joins values, the source holds several entries; their conditions need not be identical. Equal entries are not always repeated. Out of some 5,500 compounds screened, about 2,000 (36%) were called active. Inconclusive results (about 18%) are left out. No stated cut-off is given here; in the data, active means normalized growth mostly below about 0.91 (no sharp cut-off); inconclusive means no clear call, values can overlap the other calls; inactive means mostly above about 0.92. The list shows a part of the results.

Experiment: chemical genetic growth profiling, strain panel (AID 1159580);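 further: tested at 20 µM; growth read once vehicle control cultures reached saturation at 30 °C; 1 = growth at the plate median or of vehicle wells; lower values mean less growth of the strain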
Conditions: S. cerevisiae deletion strains, growth OD

Measured: normalized growth

COc1ccc(-c2coc3c(OC)c(OC)cc(O)c3c2=O)cc1
inactive: locus YAL021C, strain ccr4, hits give low values 1.03 | locus YAL026C, strain drs2, hits give low values 1 | locus YAL030W, strain snc1, hits give low values 0.997 | locus YBL061C, strain skt5, hits give low values 0.999 | locus YBR009C, strain hhf1, hits give low values 1.01 | locus YBR023C, strain chs3, hits give low values 0.99 | locus YBR171W, strain sec66, hits give low values 1.03 | locus YBR229C, strain ROT2, hits give low values 0.988 | locus YBR231C, strain swc5, hits give low values 0.994 | locus YBR279W, strain paf1, hits give low values 0.995 | locus YCL011C, strain gbp2, hits give low values 0.998 | locus YCL016C, strain dcc1, hits give low values 1 | locus YCL029C, strain bik1, hits give low values 0.975 | locus YCL061C, strain MRC1, hits give low values 1.01 | locus YCL069W, strain vba3, hits give low values 0.999 | locus YCR088W, strain abp1, hits give low values 0.997 | locus YDL005C, strain med2, hits give low values 1 | locus YDL035C, strain GPR1, hits give low values 0.981 | locus YDL040C, strain nat1, hits give low values 1 | locus YDL074C, strain BRE1, hits give low values 0.924 | locus YDL101C, strain DUN1, hits give low values 0.988 | locus YDL185W, strain tfp1, hits give low values 1.01 | locus YDL192W, strain arf1, hits give low values 0.942 | locus YDR001C, strain nth1, hits give low values 0.997 | locus YDR069C, strain doa4, hits give low values 1 | locus YDR101C, strain arx1, hits give low values 0.947 | locus YDR137W, strain rgp1, hits give low values 0.951 | locus YDR159W, strain sac3, hits give low values 0.988 | locus YDR162C, strain NBP2, hits give low values 0.959 | locus YDR195W, strain ref2 1.05 | locus YDR297W, strain sur2, hits give low values 0.992 | locus YDR318W, strain mcm21, hits give low values 0.948 | locus YDR334W, strain swr1, hits give low values 1.01 | locus YDR335W, strain msn5, hits give low values 1 | locus YDR388W, hits give low values 0.974 | locus YDR392W, strain spt3, hits give low values 0.965 | locus YDR502C, strain sam2, hits give low values 0.95 | locus YEL003W, strain gim4, hits give low values 0.994 | locus YEL037C, strain rad23, hits give low values 1.01 | locus YEL061C, strain CIN8 (second series), hits give low values 1.01 | locus YER015W, strain faa2, hits give low values 1 | locus YER016W, strain bim1, hits give low values 1.01 | locus YER110C, hits give low values 0.959 | locus YER111C, strain swi4, hits give low values 1.03 | locus YER155C, strain BEM2 (second series), hits give low values 1.01 | locus YER155C, strain BEM2, hits give low values 0.996 | locus YER167W, strain BCK2, hits give low values 0.99 | locus YFR010W, strain ubp6, hits give low values 1.01 | locus YGL078C, strain dbp3, hits give low values 0.968 | locus YGL086W, strain mad1, hits give low values 0.954 | locus YGL167C, strain pmr1, hits give low values 1.01 | locus YGL173C, strain kem1, hits give low values 1 | locus YGL227W, strain vid30, hits give low values 1 | locus YGL240W, strain doc1, hits give low values 0.991 | locus YGL248W, strain PDE1, hits give low values 0.96 | locus YGL253W, strain hxk2, hits give low values 1.01 | locus YGR078C, strain PAC10, hits give low values 0.956 | locus YGR135W, strain pre9, hits give low values 0.928 | locus YGR229C, strain SMI1, hits give low values 0.896 | locus YHR013C, strain ard1, hits give low values 0.989 | locus YHR027C, strain rpn1, hits give low values 1.01 | locus YHR030C, strain SLT2, hits give low values 0.917 | locus YHR079C, strain IRE1 (second series), hits give low values 0.978 | locus YHR079C, strain IRE1, hits give low values 0.925 | locus YHR094C, strain hxt1, hits give low values 0.982 | locus YHR129C, strain ARP1, hits give low values 0.985 | locus YHR142W, strain chs7, hits give low values 0.976 | locus YHR200W, strain rpn10, hits give low values 0.941 | locus YIL066C, strain RNR3, hits give low values 0.986 | locus YIL073C, strain SPO22, hits give low values 0.9 | locus YIL125W, strain kgd1, hits give low values 0.983 | locus YIR030C, strain dcg1, hits give low values 0.961 | locus YJL092W, strain hpr5, hits give low values 1.01 | locus YJL095W, strain BCK1 (second series), hits give low values 0.995 | locus YJL095W, strain BCK1, hits give low values 0.871 and 0.958 | locus YJL115W, strain asf1, hits give low values 1.01 | locus YJL129C, strain trk1, hits give low values 0.999 | locus YJL134W, strain LCB3, hits give low values 1 | locus YJL154C, strain vps35, hits give low values 1.01 | locus YJL164C, strain tpk1, hits give low values 0.997 | locus YJL166W, strain qcr8, hits give low values 0.996 | locus YJL168C, strain set2, hits give low values 0.978 | locus YJL187C, strain SWE1 (second series), hits give low values 0.968 | locus YJL187C, strain SWE1, hits give low values 0.992 | locus YJR066W, strain TOR1, hits give low values 0.863 | locus YKL009W, strain mrt4, hits give low values 0.972 | locus YKL068W, hits give low values 0.993 | locus YKL085W, strain MDH1 (second series), hits give low values 0.979 | locus YKL085W, strain MDH1, hits give low values 0.979 | locus YKL160W, strain elf1, hits give low values 0.991 | locus YKR026C, strain gcn3, hits give low values 1.01 | locus YKR091W, strain srl3, hits give low values 0.999 | locus YLL001W, strain dnm1, hits give low values 1.01 | locus YLL026W, hits give low values 1.01 | locus YLL041C, strain sdh2, hits give low values 1.01 | locus YLR027C, strain aat2, hits give low values 1 | locus YLR039C, strain RIC1, hits give low values 0.903 | locus YLR058C, strain SHM2, hits give low values 0.96 | locus YLR102C, strain apc9, hits give low values 0.986 | locus YLR113W, strain HOG1, hits give low values 0.949 | locus YLR221C, strain rsa3, hits give low values 0.997 | locus YLR258W, strain gsy2, hits give low values 0.982 | locus YLR262C, strain YPT6 (second series), hits give low values 0.949 | locus YLR268W, strain sec22, hits give low values 0.927 | locus YLR320W, strain mms22, hits give low values 0.993 | locus YLR330W, strain CHS5, hits give low values 0.976 | locus YLR342W, strain FKS1, hits give low values 1 | locus YLR357W, strain rsc2, hits give low values 0.989 | locus YLR370C, strain arc18, hits give low values 1 | locus YLR371W, strain rom2, hits give low values 0.945 | locus YLR384C, strain iki3, hits give low values 1.01 | locus YLR418C, strain cdc73, hits give low values 0.855 | locus YML016C, strain PPZ1, hits give low values 0.985 | locus YML032C, strain rad52, hits give low values 0.951 | locus YML120C, strain ndi1, hits give low values 0.997 | locus YML124C, strain tub3, hits give low values 0.981 | locus YMR058W, strain fet3, hits give low values 1.01 | locus YMR078C, strain ctf18, hits give low values 0.976 | locus YMR125W, strain sto1, hits give low values 1.01 | locus YMR129W, hits give low values 1 | locus YMR205C, strain PFK2, hits give low values 0.991 | locus YMR223W, strain ubp8, hits give low values 0.95 | locus YMR231W, strain pep5, hits give low values 0.995 | locus YMR263W, strain SAP30, hits give low values 0.97 | locus YMR307W, strain GAS1, hits give low values 0.787 | locus YNL067W, strain RPL9B, hits give low values 0.968 | locus YNL071W, strain lat1, hits give low values 1 | locus YNL128W, strain TEP1, hits give low values 1.01 | locus YNL183C, strain NPR1, hits give low values 0.913 | locus YNL209W, strain ssb2, hits give low values 0.999 | locus YNL233W, strain BNI4, hits give low values 0.908 | locus YNL248C, strain rpa49, hits give low values 1.01 | locus YNL250W, strain rad50, hits give low values 0.997 | locus YNL271C, strain bni1, hits give low values 0.98 | locus YNL298W, strain CLA4, hits give low values 0.965 | locus YNL322C, strain KRE1 (second series), hits give low values 1.01 | locus YNR049C, strain mso1, hits give low values 1 | locus YNR052C, strain pop2, hits give low values 0.977 | locus YOL012C, strain htz1 0.766 | locus YOL147C, strain pex11, hits give low values 0.96 | locus YOR001W, strain rrp6, hits give low values 1.01 | locus YOR061W, strain CKA2, hits give low values 1 | locus YOR069W, strain VPS5, hits give low values 0.995 | locus YOR070C, strain gyp1, hits give low values 1.02 | locus YOR080W, strain dia2, hits give low values 1.01 | locus YOR083W, strain WHI5, hits give low values 0.99 | locus YOR106W, strain vam3, hits give low values 0.989 | locus YOR136W, strain idh2, hits give low values 0.976 | locus YOR144C, strain elg1, hits give low values 0.979 | locus YOR184W, strain ser1, hits give low values 0.887 | locus YOR231W, strain MKK1, hits give low values 0.949 | locus YOR265W, strain rbl2, hits give low values 1.01 | locus YOR270C, strain vph1, hits give low values 0.945 | locus YOR290C, strain snf2, hits give low values 0.986 | locus YOR316C, strain cot1, hits give low values 0.991 | locus YPL051W, strain arl3, hits give low values 0.997 | locus YPL078C, strain atp4, hits give low values 0.991 | locus YPL106C, strain sse1, hits give low values 0.948 | locus YPL240C, strain hsp82, hits give low values 0.994 | locus YPL241C, strain CIN2, hits give low values 1.01 | locus YPL256C, strain CLN2, hits give low values 0.904 | locus YPR119W, strain clb2, hits give low values 0.982 | locus YPR141C, strain kar3, hits give low values 0.979 | locus YPR167C, strain met16, hits give low values 0.955 | strain wtn01, hits give low values 0.942
active: locus YBR021W, strain FUR4, hits give low values 0.838 | locus YGR252W, strain gcn5, hits give low values 0.74 | locus YKR001C, strain vps1, hits give low values 0.871 | locus YNL307C, strain MCK1, hits give low values 0.903 | locus YPR163C, strain tif3, hits give low values 0.866
